For 16 compounds, composite z-score and z-score results are on record in PubChem BioAssay.

Assay [1] relates to XIP peptide (Xip251-270) binding. Description: XIP fragment 251-270 binding compounds – biochemical, small-molecule microarray, fluorescence 635/667 nm, 0.1 µg/mL protein, primary screen (AID 1182). To be noted: fluorescent protein binding, 635 nm, higher = more signal, called active from +8 up or from −8 down.
For a further assay, the system named is XIP peptide (Xip251-270). Put plainly: compounds binding XIP fragment 251-270 – biochemical, small-molecule microarray, fluorescence 635/667 nm, 0.5 µg/mL protein, primary screen (AID 1183). To be noted: fluorescence 635 nm, higher = more signal.
The nature of assay [2]: blood-stage malaria parasite viability loss – strain 3D7, DAPI fluorescence, 100 nL, primary screen (AID 1184).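 Also: parasites grown inside human red blood cells in medium with human serum.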 To be noted: P. falciparum 3D7 growth, 3 d, higher = more signal.
The target in assay [3] is Homeobox protein Hox-A13 (Mus musculus) (UniProt Q62424). Put plainly: disruptors of Hoxa13 oligonucleotide interaction – biochemical, fluorescence polarization, labeled oligonucleotide, primary screen (AID 1185). The following applies: Hoxa13:DNA binding, 15 min, higher = more signal, called active from +8 up or from −8 down.
Sequence of Homeobox protein Hox-A13 (Mus musculus) (Q62424 whole entry, looked up): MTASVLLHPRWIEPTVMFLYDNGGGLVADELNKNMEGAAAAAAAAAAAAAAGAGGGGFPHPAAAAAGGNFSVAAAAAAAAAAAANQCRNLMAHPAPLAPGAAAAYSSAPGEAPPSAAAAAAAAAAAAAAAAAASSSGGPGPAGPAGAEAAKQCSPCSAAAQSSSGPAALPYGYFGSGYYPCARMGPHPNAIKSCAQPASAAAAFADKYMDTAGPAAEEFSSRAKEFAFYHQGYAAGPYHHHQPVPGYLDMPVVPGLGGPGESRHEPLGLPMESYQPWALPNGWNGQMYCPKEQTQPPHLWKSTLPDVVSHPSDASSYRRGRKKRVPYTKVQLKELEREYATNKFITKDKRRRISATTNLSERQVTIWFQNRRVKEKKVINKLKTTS
Assay [4] in a line: blockers of DNA damage checkpoint Chk1 activation – imaging, HeLa, hydroxyurea, phospho-Chk1 antibody, percent positive cells, primary screen (AID 1186). The following applies: hydroxyurea-induced phospho-Chk1 immunofluorescence imaging, higher = more signal.
Assay [5] is described as follows: blockers of DNA damage checkpoint Chk1 activation – imaging, HeLa, hydroxyurea, phospho-Chk1 nuclear intensity, primary screen (AID 1187). The following applies: hydroxyurea-induced phospho-Chk1 immunofluorescence imaging, higher = more signal.

The structures appear in SMILES notation. Active and inactive are the calls of the source. Unless noted, no rule for the calls is given here.

Regarding `C=C(C(=O)CC[C@H](OC(=O)c1ccccc1-c1ccccc1C(=O)O)c1ccc(CO)o1)C(C)C`, the composite z-score in assay [1] was 0.161 (inactive); in the assay on XIP peptide (Xip251-270) it was 0.697. The z-score in assay [2] is -0.241; in assay [3], -6.22 (inactive); in assay [4] it was 0.38 (inactive); in assay [5], 0.239 (inactive).

On to `COCCOC(=O)N1C(=O)[C@@]2(c3cc(C#CC4(O)CCCCCC4)ccc31)[C@H](C(=O)N1CCCCCCC1)[C@H]1C(=O)O[C@H](c3ccccc3)[C@H](c3ccccc3)N1[C@@H]2c1ccc(O)cc1`, for which the composite z-score in assay [1] was 0.888 (inactive); in the assay on XIP peptide (Xip251-270), 0.683. Also, the z-score in assay [2] was -2.19; in assay [3], 3.51 (inactive); in assay [4], -0.169 (inactive); in assay [5], 0.085 (inactive).

For `COC(=O)[C@@]1(Cc2ccccc2CN=[N+]=[N-])N=C(c2ccc(OCCCO)cc2)O[C@H]1c1ccccc1N=[N+]=[N-]`, the composite z-score was 0.413 (inactive) in assay [1] and 0.653 with XIP peptide (Xip251-270). Besides, the z-score in assay [2] is -1.94; in assay [3], 0.683 (inactive); in assay [4], 0.0586 (inactive); in assay [5], 0.0586 (inactive).

As for `COc1ccc(-c2cc3c(c(-c4ccccc4)n2)[Si](C(C)C)(C(C)C)O[C@H]3c2ccccc2)cn1`, the composite z-score is 0.64 (inactive) in assay [1] and 0.559 with XIP peptide (Xip251-270). Besides, the z-score in assay [2] is -2.91; in assay [3] it was -2.23 (inactive); in assay [4], -0.317 (inactive); in assay [5] it was -0.344 (inactive).

`COCCOC(=O)N1C(=O)[C@@]2(c3cc(C#CCNC(N)=O)ccc31)[C@H](C(=O)N1CCCCCCC1)[C@H]1C(=O)O[C@H](c3ccccc3)[C@H](c3ccccc3)N1[C@@H]2c1ccccc1OCCO`: the composite z-score in assay [1] was 0.252 (inactive); in the assay with XIP peptide (Xip251-270), 0.276. Moreover, the z-score in assay [2] is -1.87; in assay [3], 3.73 (inactive); in assay [4], -0.0292 (inactive); in assay [5], -0.349 (inactive).

`COc1cc(Cc2cc3c(c(CCc4ccccc4)n2)[Si](C(C)C)(C(C)C)OC3)cc(OC)c1OC`: the composite z-score was -0.521 (inactive) in assay [1] and -0.122 with XIP peptide (Xip251-270). The z-score in assay [2] was -2.33; in assay [3], -3.47 (inactive); in assay [4] it was -0.0504 (inactive); in assay [5], -0.0848 (inactive).

Take `O=C1c2ccccc2[C@@]2(Cc3ccccc3N(CC(F)(F)F)C2=O)[C@H](c2ccc(CO)cc2)N1C1CCCCC1`: the composite z-score was 0.586 (inactive) in assay [1] and 0.536 in the assay with XIP peptide (Xip251-270). The z-score is -0.361 in assay [2], 0.601 (inactive) in assay [3], -0.202 (inactive) in assay [4] and -0.26 (inactive) in assay [5].

In the case of `CCOC(=O)C1=CCC(c2cccc3ccccc23)N(S(=O)(=O)c2ccc(C)cc2)C1` (stereo unspecified), the composite z-score in assay [1] was 0.225 (inactive); with XIP peptide (Xip251-270), 0.449. The z-score is -1.77 in assay [2], -1.57 (inactive) in assay [3], 0.18 (inactive) in assay [4] and -0.129 (inactive) in assay [5].

On to `O=C1OCCC/C=C\[C@H]2OC34C=CCN(CCN5CCOCC5)C(=O)[C@H]3N(CCCCCO)C(=O)[C@@H]4C12` (stereo partly specified), for which the composite z-score in assay [1] is 0.853 (inactive); in the assay on XIP peptide (Xip251-270) it was -0.733. Besides, the z-score is 1.82 in assay [2], -4.6 (inactive) in assay [3], 0.564 (inactive) in assay [4] and 0.292 (inactive) in assay [5].

As for `COC(=O)C(CC#Cc1ccc2c(c1)[C@]1(C(=O)N2)[C@H](C(=O)N2CCCCCCC2)[C@H]2C(=O)O[C@H](c3ccccc3)[C@H](c3ccccc3)N2[C@@H]1c1ccc(O)cc1)C(=O)OC`, the composite z-score in assay [1] is 0.431 (inactive); in the assay with XIP peptide (Xip251-270), 0.459. Further, the z-score in assay [2] is -1.39; in assay [3] it was 1.11 (inactive); in assay [4], -0.197 (inactive); in assay [5], -0.109 (inactive).

Take `CC(C)(C)OC(=O)CC[C@]1(C(=O)NCCN2CCOCC2)N=C(c2ccc(OCCCO)cc2)O[C@H]1c1ccccc1CN=[N+]=[N-]`: the composite z-score in assay [1] is 1.16 (inactive); in the assay with XIP peptide (Xip251-270), 0.58. Besides, the z-score was -0.867 in assay [2], -4.75 (inactive) in assay [3], -0.593 (inactive) in assay [4] and -0.6 (inactive) in assay [5].

As for `CC1=C([C@H](O)CCc2ccccc2)[C@H](CO)[C@@H]2C(=O)N(Cc3ccccc3)C(=O)[C@@H]2C1`, the composite z-score in assay [1] was -0.241 (inactive); in the assay on XIP peptide (Xip251-270), -0.0644. Further, the z-score is -0.793 in assay [2], -4.92 (inactive) in assay [3], -0.698 (inactive) in assay [4] and -0.835 (inactive) in assay [5].

For `C=CCNC(=O)[C@@H]1[C@H]2C(=O)O[C@H](c3ccccc3)[C@H](c3ccccc3)N2[C@H](c2ccc(OCCO)cc2)[C@@]12C(=O)N(C(=O)OCCOC)c1ccc(C#CC3(O)CCCCCC3)cc12`, the composite z-score in assay [1] is 0.87 (inactive); in the assay on XIP peptide (Xip251-270), 0.675. In addition, the z-score in assay [2] is -2.33; in assay [3], 2.65 (inactive); in assay [4] it was -0.0211 (inactive); in assay [5], 0.0364 (inactive).

Consider `CCOC(=O)C1=CC[C@@H](c2ccc(-c3ccc(OCc4ccccc4)cc3)c(OC)c2)N(S(=O)(=O)c2ccc(C)cc2)[C@H]1c1ccccc1`, for which the composite z-score in assay [1] is 0.525 (inactive); in the assay on XIP peptide (Xip251-270), 0.6. In addition, the z-score in assay [2] was -1.94; in assay [3], -0.242 (inactive); in assay [4], -1.04 (inactive); in assay [5], -0.995 (inactive).

With `O=C(NCc1ccccc1)[C@@]1(CCS(=O)(=O)c2ccccc2)COC(c2ccc(OCCCO)cc2)=N1`, the results for the composite z-score (in assay [1]; in the assay on XIP peptide (Xip251-270)) were 1.13 (inactive) and 0.881, respectively. Besides, the z-score in assay [2] is -2.26; in assay [3], -4.72 (inactive); in assay [4] it was -0.712 (inactive); in assay [5] it was -0.464 (inactive).

Take `COc1ccc([Si](C)(C)[C@H]2[C@H](CCO)O[C@@]3(C(=O)N(Cc4ccc(N5CCCCC5=O)cc4)c4ccccc43)[C@@H]2C)cc1`: the composite z-score was 0.125 (inactive) in assay [1] and 0.81 in the assay with XIP peptide (Xip251-270). The z-score in assay [2] is -1.39; in assay [3] it was -4.54 (inactive); in assay [4] it was -0.688 (inactive); in assay [5], -0.167 (inactive).
